PubChem BioAssay AID1159580 (chemical genetic matrix, 2015)
Several values for one entry are separate records, joined by “and”; a condition that tells them apart may be missing. Identical values can stand only once. Hit rate of the full screen: of about 5,500 compounds, about 2,000 (36%) were called active. Not shown: some 18% with an inconclusive outcome. Cut-off read from the data, not from the text of the source: active = normalized growth mostly below about 0.91 (no sharp cut-off); inconclusive = no clear call, values can overlap the other calls; inactive = mostly above about 0.92. This is one part of the list.

Assay: chemical genetic growth profiling, strain panel (AID 1159580);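 note: tested at 20 µM; growth read once vehicle control cultures reached saturation at 30 °C; 1 = growth at the plate median or of vehicle wells; lower values mean less growth of the strain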
Details: S. cerevisiae deletion strains, growth OD

Measured: normalized growth

CS(=O)(=O)Nc1ccc([N+](=O)[O-])cc1Oc1ccccc1
inactive: locus YAL013W, strain DEP1, hits give low values 0.986 and 1 | locus YAL021C, strain ccr4, hits give low values 0.991 | locus YAL026C, strain drs2, hits give low values 0.991 | locus YAL030W, strain snc1, hits give low values 1 | locus YAL040C, strain CLN3, hits give low values 1 | locus YBL061C, strain skt5, hits give low values 0.994 | locus YBR009C, strain hhf1, hits give low values 0.971 | locus YBR021W, strain FUR4, hits give low values 0.994 | locus YBR023C, strain chs3, hits give low values 0.984 | locus YBR171W, strain sec66, hits give low values 0.988 | locus YBR229C, strain ROT2, hits give low values 0.958 | locus YBR231C, strain swc5, hits give low values 0.993 | locus YBR279W, strain paf1, hits give low values 0.994 | locus YCL011C, strain gbp2, hits give low values 0.996 | locus YCL016C, strain dcc1, hits give low values 0.997 | locus YCL029C, strain bik1, hits give low values 0.97 | locus YCL061C, strain MRC1 (second series), hits give low values 1.01 | locus YCL061C, strain MRC1, hits give low values 1 | locus YCL069W, strain vba3, hits give low values 0.997 | locus YCR088W, strain abp1, hits give low values 0.999 | locus YDL005C, strain med2, hits give low values 0.991 | locus YDL035C, strain GPR1, hits give low values 0.976 | locus YDL040C, strain nat1, hits give low values 0.985 | locus YDL074C, strain BRE1, hits give low values 0.944 | locus YDL101C, strain DUN1, hits give low values 0.964 | locus YDL134C, strain PPH21, hits give low values 0.999 | locus YDL185W, strain tfp1, hits give low values 0.971 | locus YDL192W, strain arf1, hits give low values 0.966 | locus YDR001C, strain nth1, hits give low values 0.993 | locus YDR069C, strain doa4, hits give low values 1.02 | locus YDR101C, strain arx1, hits give low values 0.98 | locus YDR137W, strain rgp1, hits give low values 0.857 | locus YDR150W, strain NUM1, hits give low values 0.983 and 1.02 | locus YDR159W, strain sac3, hits give low values 0.977 | locus YDR162C, strain NBP2, hits give low values 0.979 | locus YDR195W, strain ref2 1.01 | locus YDR297W, strain sur2, hits give low values 0.991 | locus YDR318W, strain mcm21, hits give low values 0.991 | locus YDR334W, strain swr1, hits give low values 1 | locus YDR335W, strain msn5, hits give low values 0.993 | locus YDR363W, strain ESC2, hits give low values 0.994 | locus YDR388W, hits give low values 0.977 | locus YDR392W, strain spt3, hits give low values 0.904 | locus YDR502C, strain sam2, hits give low values 0.943 | locus YEL003W, strain gim4, hits give low values 0.999 | locus YEL037C, strain rad23, hits give low values 0.995 | locus YEL061C, strain CIN8 (second series), hits give low values 0.988 | locus YEL061C, strain CIN8, hits give low values 0.979 | locus YER002W, strain NOP16, hits give low values 0.997 | locus YER015W, strain faa2, hits give low values 0.994 | locus YER016W, strain bim1, hits give low values 0.991 | locus YER110C, hits give low values 0.986 | locus YER111C, strain swi4, hits give low values 0.978 | locus YER155C, strain BEM2 (second series), hits give low values 0.991 | locus YER155C, strain BEM2, hits give low values 1 | locus YER167W, strain BCK2, hits give low values 1 | locus YFR010W, strain ubp6, hits give low values 1 | locus YGL078C, strain dbp3, hits give low values 0.978 | locus YGL086W, strain mad1, hits give low values 0.969 | locus YGL167C, strain pmr1, hits give low values 0.988 | locus YGL173C, strain kem1, hits give low values 0.995 | locus YGL227W, strain vid30, hits give low values 0.997 | locus YGL240W, strain doc1, hits give low values 0.995 | locus YGL248W, strain PDE1, hits give low values 0.946 | locus YGL253W, strain hxk2, hits give low values 1.01 | locus YGR078C, strain PAC10, hits give low values 0.96 and 1.02 | locus YGR135W, strain pre9, hits give low values 1.02 | locus YGR229C, strain SMI1, hits give low values 0.971 | locus YGR252W, strain gcn5, hits give low values 0.92 | locus YHR013C, strain ard1, hits give low values 0.967 | locus YHR027C, strain rpn1, hits give low values 0.995 | locus YHR030C, strain SLT2, hits give low values 0.995 and 1.02 | locus YHR079C, strain IRE1 (second series), hits give low values 0.977 | locus YHR079C, strain IRE1, hits give low values 1.04 | locus YHR094C, strain hxt1, hits give low values 0.98 | locus YHR129C, strain ARP1, hits give low values 0.987 | locus YHR142W, strain chs7, hits give low values 0.991 | locus YHR200W, strain rpn10, hits give low values 0.972 | locus YIL066C, strain RNR3, hits give low values 0.964 | locus YIL073C, strain SPO22, hits give low values 0.969 | locus YIL125W, strain kgd1, hits give low values 0.98 | locus YIR030C, strain dcg1, hits give low values 0.976 | locus YJL092W, strain hpr5, hits give low values 0.997 | locus YJL095W, strain BCK1 (second series), hits give low values 0.993 | locus YJL095W, strain BCK1, hits give low values 0.956 and 1.04 | locus YJL115W, strain asf1, hits give low values 0.999 | locus YJL129C, strain trk1, hits give low values 0.979 | locus YJL134W, strain LCB3, hits give low values 0.991 | locus YJL154C, strain vps35, hits give low values 0.992 | locus YJL164C, strain tpk1, hits give low values 0.992 | locus YJL166W, strain qcr8, hits give low values 0.997 | locus YJL168C, strain set2, hits give low values 0.98 | locus YJL187C, strain SWE1 (second series), hits give low values 0.949 | locus YJL187C, strain SWE1, hits give low values 0.996 | locus YJR043C, strain POL32, hits give low values 0.911
